# Bioassay records deposited in PubChem by National Center for Advancing Translational Sciences (NCATS).
# D2 ag-1: agonists of human D2 dopamine receptor (beta-arrestin). hit rate 0.084% among 360,000. AID 624465. DiscoveRx PathHunter D2 beta-arrestin, luminescence, 90 min; 100% = 57 uM dopamine signal. activation, % (no concentration beside the values). P14416; in the data active = activation above about 40%; inconclusive = between about 15% and that limit
#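 Agonist mode: compounds alone added to overnight-plated D2 PathHunter cells for 90 min at 37 C, with 57 uM final dopamine (EC100) defining full response. Beta-arrestin recruitment detected by chemiluminescent reagent, read after 1 h at ambient temperature.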
# D2 ag-2: activates the human D2 dopamine receptor; activation, % at 2 µM; AID 485358; HEK293 T-REx D2 cells, calcium flux agonist mode; hit rate 0.53% among 340,000;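 active = activation over 3 SD above normal in the single-dose calcium agonist read, cut at about 30% in these data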; also: 0% is about no effect
#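 Tetracycline-induced HEK293 T-REx cells with force-coupled D2 receptor, plated overnight at 30 C, loaded with no-wash calcium dye. After a 10 s baseline, compound was pin-added and calcium flux read kinetically for 180 s; calcium rises flagged agonists.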
# D2 PAM-1: human D2 receptor positive allosteric modulation; potentiation, % (test concentration not listed); hit rate 0.23% among 360,000; AID 624464; P14416; DiscoveRx D2 beta-arrestin cells, luminescence, 90 min; 100% = 57 uM dopamine signal; in the data active = potentiation above about 50%; inconclusive = mostly about 30% to 49%
#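 PathHunter beta-arrestin assay in DiscoveRx D2 cells. Compounds were added with an EC20 of dopamine (50 nM final) for 90 min at 37 deg C. Luminescence was read 1 h after detection reagent, with 57 uM dopamine as the EC100 control.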
# D2 antagonist: antagonizes the human D2 dopamine receptor; P14416; inhibition, % at 10 µM; HEK293 TREx D2 cells, calcium flux, dopamine EC80; hit rate 2% among 340,000; in the data active = inhibition above about 30%; inactive = below that, where a call was filed; also: 0% is about no effect
#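 HEK293 T-REx D2 cells, tet-induced, calcium dye no-wash. Cpd pintool add, 180 s kinetic, then EC80 DA, 180 s kinetic. Ca flux read.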
# D2 PAM-2: D2 dopamine receptor (human) potentiation; AID 485347; hit rate 0.34% among 340,000; potentiation, % at 10 µM; HEK293 T-REx D2, calcium flux, EC20 dopamine potentiation; P14416;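 active = potentiation over 3 SD above the plate norm, cut at about 30% in these data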; also: 0% is about no effect
#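 Using a no-wash calcium dye in inducible, force-coupled HEK293 Trex cells expressing D2, we tracked fluorescence each second for 180 s after compound, then for 180 s after EC20 dopamine to detect augmented signalling.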
# D3 arrestin ag: activates human D3 dopamine receptor beta-arrestin recruitment. shares compounds with D2 ag-2. DiscoveRx D3 beta-arrestin cells, luminescence, 90 min. Potency, µM (top dose mostly 76.9 µM), inactives show top-dose activation, actives largely listed as activators. hit rate 4% among 2,300;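 also: potency is read from the fitted curve at half-maximal effect; 100% = dopamine control response; nearly all actives have a fitted effect of over 70% in size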
# Target sequence (P35462 whole entry, looked up): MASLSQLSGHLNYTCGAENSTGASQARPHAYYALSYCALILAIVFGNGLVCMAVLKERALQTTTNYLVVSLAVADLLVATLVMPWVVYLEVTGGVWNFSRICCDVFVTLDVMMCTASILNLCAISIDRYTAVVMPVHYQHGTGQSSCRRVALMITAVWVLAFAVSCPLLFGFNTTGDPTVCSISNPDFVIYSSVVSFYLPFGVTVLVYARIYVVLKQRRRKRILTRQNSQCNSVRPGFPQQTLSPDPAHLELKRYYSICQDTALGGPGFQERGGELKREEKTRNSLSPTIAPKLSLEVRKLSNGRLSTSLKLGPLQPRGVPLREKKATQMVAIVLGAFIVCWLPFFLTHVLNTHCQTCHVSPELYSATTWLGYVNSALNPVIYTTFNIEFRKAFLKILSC
# D2 ag-3: counter-screen for D3 agonists: human D2 dopamine receptor agonism; shares compounds with D2 ag-2; DiscoveRx PathHunter D2 beta-arrestin, luminescence, 90 min; response scale: percent relative to full dopamine signal; Potency, µM (doses to about 76.9 µM), without a hit: top-dose activation, most hits filed as activators; hit rate 5.9% among 2,300; also: potency is read from the fitted curve at half-maximal effect; % of control where 0% means no effect; nearly all actives have a fitted effect of over 70% in size
# The depositor's hits bear a star; ? = inconclusive; . = not tested or not shown. Hits are enriched below; roughly 2.4% of the tested compounds scored in any of these assays. Unless noted, calls follow the shape of the dose curve; as a rule, active = well fitted activation curve with a large enough effect; inconclusive = small, poorly fitted or top-dose-only effect; inactive = flat fitted curve, though single readings scatter.
SMILES,D2 ag-1,D2 ag-2,D2 PAM-1,D2 antagonist,D2 PAM-2,D3 arrestin ag,D2 ag-3
N#Cc1ccc(C2=CC(=O)C[C@H](c3ccc(F)cc3)C2)cc1,1,0,-13,-11,8,3%,1%
COc1ccc2c(CNC3CCC(C)CC3)c(C(=O)O)n(Cc3ccc(F)cc3)c2c1 (stereo not drawn),.,0,.,.,0,.,.
COc1ccc(CCC(=O)OCC(=O)N2CCN(S(=O)(=O)c3ccc(C)cc3C)CC2)cc1,-7,0,-35,16,6,2%,-1%
Cc1nnc(N2CCN(c3ccccc3F)CC2)c2c1nnn2Cc1ccccc1Cl,.,-1,.,.,0,.,.
COc1ccc(OCCCCn2c(C3CC(=O)N(c4cccc(Cl)c4)C3)nc3ccccc32)cc1 (stereo not drawn),.,0,.,.,4,.,.
Cc1ccc(-n2nc3c(=O)n(CC(=O)NCc4ccccn4)nc(C)c3c2C)cc1,0,52*,-6,-5,-17,-6%,-3%
O=S(=O)(c1ccc(Br)s1)N1CCN(c2cccc(C(F)(F)F)c2)CC1,.,2,.,.,-7,.,.
Cc1ccc(OCCC(=O)OCC(=O)N2CCN(S(=O)(=O)c3ccc(C)cc3C)CC2)cc1,2,0,9,-13,17,.,.
CCOC(=O)N1CCN(C/C(C)=C/c2ccccc2)CC1,?,63*,22,63*,-29,11%,?
CCCCn1c(N)c(N(CCC(C)C)C(=O)C2CC(=O)N(CCc3ccc(OC)c(OC)c3)C2)c(=O)[nH]c1=O (stereo not drawn),-1,0,4,9,6,-1%,-4%
CCCCC(=O)Nc1ccc(C(=O)OCc2cc(=O)n3ccsc3n2)cc1,.,10,.,.,-4,.,.
O=C(COc1ccccc1[N+](=O)[O-])N(Cc1ccccc1)c1ccccn1,?,53*,11,21,-30,?,?
Fc1ccccc1CN1CCN(c2ncccn2)CC1,98*,84*,?,84*,-21,?,7.9µM*
CC(C)(C)OC(=O)N1CCC(CNC(=O)c2ccc(F)cc2)CC1,3,32*,-4,5,-20,-6%,1%
CCOc1ccc(S(=O)(=O)Nc2cccc(C(=O)N3CCN(c4ccccc4O)CC3)c2)cc1,5,5,2,-7,6,.,.
Cc1ccc(C)c(CN2CCN(c3ncccn3)CC2)c1,53*,75*,5,60*,-28,0%,?
COc1cccc(OCC(O)CN2CCN(c3ccccc3)CC2)c1 (stereo not drawn),?,79*,0,83*,-24,?,?
COc1ccc(S(=O)(=O)N2CCCC2CNC(=O)C(=O)NC2CCCCCC2)cc1 (stereo not drawn),4,31*,19,20,-3,8%,?
O=C(NCCCN1CCN(c2ccccc2F)CC1)Nc1ccc(F)cc1,14,76*,-4,81*,-20,-1%,?
O=C(NCC(c1ccco1)N1CCN(c2ccccc2F)CC1)C(=O)NC1CC1 (stereo not drawn),2,23,29,33*,-1,?,?
COc1ccc(-c2[nH]ncc2CN2CCN(c3ccccn3)CC2)c(OC)c1,10,69*,5,57*,-22,-19%,9%
N#Cc1c(-c2ccc(F)cc2)cc(-c2cccnc2)nc1N,0,.,2,.,.,.,.
CCN1C(=O)C2(c3ccccc31)c1c(oc3ccc(F)cc3c1=O)C(=O)N2CCCOC (stereo not drawn),.,.,.,.,1,.,.
CC(C)N1CCN(CC2COc3ccccc3O2)CC1 (stereo not drawn),-5,35*,-10,4,-10,-7%,-1%
Cc1ccccc1NC(=O)COc1coc(CN2CCN(c3ccccc3)CC2)cc1=O,?,55*,6,9,-15,14%,29%
SMILES,D2 ag-1,D2 ag-2,D2 PAM-1,D2 antagonist,D2 PAM-2,D3 arrestin ag,D2 ag-3
Cc1cccc(N2CCN(C(=O)Cc3c(C(=O)O)c(C)cn3C)CC2C)c1 (stereo not drawn),.,0,.,.,-4,.,.
Cc1cc(C)c2c(=O)c3c(oc2c1)C(=O)N(Cc1ccc(F)cc1)C3c1cccc(O)c1 (stereo not drawn),.,-1,.,.,-22,.,.
O=C(C1CCN(S(=O)(=O)c2cccc3nonc23)CC1)N1CCN(c2ccccc2)CC1,.,1,.,.,-7,.,.
Cc1onc(-c2ccccc2Cl)c1C(=O)Nc1nnc(-c2cccc([N+](=O)[O-])c2)s1,1,.,-1,.,.,.,.
Cc1cc(C)nc(-n2ncc3c2CC(c2ccccc2)CC3=O)n1 (stereo not drawn),2,48*,-3,-9,-21,-2%,-2%
NC[C@H](Cc1ccccc1)NCCCCC1CCCCC1,-2,33*,-9,-3,-18,2%,10%
Cc1cccc(NC(=O)c2oc3ccc(S(=O)(=O)N4CCC5(CC4)OCCO5)cc3c2C)c1C,.,0,.,.,6,.,.
c1ccc2c3c([nH]c2c1)CCNC3,1,20,-9,13,-26,24%,10%
CCOC(=O)c1c(-c2ccc(C)cc2)cn2ccccc12,-2,1,-16,7,-9,.,.
Cc1ccc(S(=O)(=O)N2CCOCC2)cc1NC(=O)CNCc1ccccn1,?,52*,-4,33*,-12,7.9µM*,?
Cc1ccccc1C(=O)NNC(=O)c1cc(S(=O)(=O)N2CCOCC2)ccc1C,-2,1,-4,17,-2,-5%,-2%
Cc1ccccc1OCc1nc2ccc(S(=O)(=O)N3CCOCC3)cc2[nH]1,-5,0,0,10,0,.,.
OC1(Cc2cc(-c3ccccc3)no2)CCN(CCCc2ccccc2)CC1,-1,46*,-4,73*,-28,?,11%
O=C(NNC(=O)c1ccc(NC(=O)c2ccccc2)cc1)c1ccc(F)cc1,1,-1,-3,-3,5,.,.
CC(C)n1ncc2c(C(=O)N3CCN(Cc4ccc(Br)s4)CC3)cc(C3CC3)nc21,?,64*,6,70*,-23,24%,?
O=C(CN1CCN(c2ccccc2)CC1)N1CCN(c2ccccc2)CC1,7,47*,-11,-4,-14,?,21%
COc1ccccc1NS(=O)(=O)c1ccc(C(=O)N2CCCC(C(F)(F)F)C2)cc1 (stereo not drawn),0,-1,-5,13,-15,2%,-2%
